According to publication PMC8384837, “Expanding the binding specificity for RNA recognition by a PUF domain”:
Residue numbers refer to the chain shown, from its start.

Columns and labels:
Experiment in all cases: yeast three-hybrid, YBZ-1, SC-Leu-His + 0.5 mM 3-AT, 4 days
Details in all cases: tags: N-Gal4 AD-HA kept; label: inside an RPR1-promoter hybrid RNA with tandem MS2 sites; ssRNA
[1] = target: PUM1 PUF domain R4-WSS (Homo sapiens, UniProt Q14671 828-1176, N971W;H972S;Q975S)
Method in brief: (§1)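 Matching RNA elements and Pumilio-1 PUF domain libraries, randomized at the three base-contacting residues of every repeat, were co-expressed from a centromeric plasmid in strain YBZ-1 (LexA–MS2 coat fusion, HIS3 reporter). The repeat regions were PCR-amplified and Illumina-sequenced from cells grown four days on SC-Leu (input) or SC-Leu-His + 0.5 mM 3-AT (selection). The interaction score is the log change in variant frequency from input to selection. It is computed in log2, with a pseudocount of 1 for absent variants.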

[2] = target: PUM1 PUF domain R4-WAW (Homo sapiens, UniProt Q14671 828-1176, N971W;H972A;Q975W)
Method in brief: as §1

[3] = target: PUM1 PUF domain R1-RRQ (Homo sapiens, UniProt Q14671 828-1176, S863R)
Method in brief: as §1

[4] = target: PUM1 PUF domain R1-SWD (Homo sapiens, UniProt Q14671 828-1176, R864W;Q867D)
Method in brief: as §1

[5] = target: PUM1 PUF domain R7-RER (Homo sapiens, UniProt Q14671 828-1176, S1079R;N1080E;E1083R)
Method in brief: as §1

[6] = target: T1, PUM1 PUF domain R6-IYS (Homo sapiens, UniProt Q14671 828-1176, N1043I;Q1047S)
T1 sequence: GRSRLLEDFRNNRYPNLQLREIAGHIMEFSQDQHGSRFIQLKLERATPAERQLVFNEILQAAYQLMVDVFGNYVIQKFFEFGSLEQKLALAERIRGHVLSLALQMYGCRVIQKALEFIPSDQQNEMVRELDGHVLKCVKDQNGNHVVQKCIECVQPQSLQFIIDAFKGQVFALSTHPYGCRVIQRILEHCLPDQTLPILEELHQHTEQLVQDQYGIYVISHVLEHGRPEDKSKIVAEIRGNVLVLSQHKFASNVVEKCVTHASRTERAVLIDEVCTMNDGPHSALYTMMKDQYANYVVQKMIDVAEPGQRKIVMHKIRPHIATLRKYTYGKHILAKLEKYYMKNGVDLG
Method in brief: as §1

[7] = target: PUM1 PUF domain R5-RRI (Homo sapiens, UniProt Q14671 828-1176, C1007R;Q1011I)
Method in brief: as §1

[8] = target: PUM1 PUF domain R4-CMI (Homo sapiens, UniProt Q14671 828-1176, N971C;H972M;Q975I)
Method in brief: as §1

[9] = target: PUM1 PUF domain R5-QRR (Homo sapiens, UniProt Q14671 828-1176, C1007Q;Q1011R)
Method in brief: as §1

[10] = target: PUM1 PUF domain R8-YFR (Homo sapiens, UniProt Q14671 828-1176, N1122Y;Y1123F;Q1126R)
Method in brief: as §1

[11] = target: T2, PUM1 PUF domain R6-WWR (Homo sapiens, UniProt Q14671 828-1176, N1043W;Y1044W;Q1047R)
T2 sequence: T1 sequence with I216W, Y217W, S220R
Method in brief: as §1

[12] = target: PUM1 PUF domain R5-KQL (Homo sapiens, UniProt Q14671 828-1176, C1007K;R1008Q;Q1011L)
Method in brief: as §1

[13] = target: PUM1 PUF domain R3-GCE (Homo sapiens, UniProt Q14671 828-1176, C935G;R936C;Q939E)
Method in brief: as §1

[14] = target: PUM1 PUF domain R5-RNL (Homo sapiens, UniProt Q14671 828-1176, C1007R;R1008N;Q1011L)
Method in brief: as §1

[15] = target: PUM1 PUF domain R5-KNQ (Homo sapiens, UniProt Q14671 828-1176, C1007K;R1008N)
Method in brief: as §1

Chain of PUM1 PUF domain R5-QRR (Q14671 828-1176 C1007Q/Q1011R): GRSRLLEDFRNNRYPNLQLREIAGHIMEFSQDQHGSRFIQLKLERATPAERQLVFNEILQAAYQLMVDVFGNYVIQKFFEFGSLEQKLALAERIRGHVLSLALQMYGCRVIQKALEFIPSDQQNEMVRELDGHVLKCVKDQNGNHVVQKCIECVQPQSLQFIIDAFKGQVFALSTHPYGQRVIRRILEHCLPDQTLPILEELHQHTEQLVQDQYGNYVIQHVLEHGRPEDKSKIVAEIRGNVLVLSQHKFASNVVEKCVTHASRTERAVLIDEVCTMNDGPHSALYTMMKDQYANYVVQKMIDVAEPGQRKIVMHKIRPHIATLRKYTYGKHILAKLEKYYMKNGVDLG
Chain of PUM1 PUF domain R5-RRI (Q14671 828-1176 C1007R/Q1011I): as the sequence (Q14671 828-1176 C1007Q/Q1011R) above, with Q180R, R184I counted along it
Chain of PUM1 PUF domain R5-KQL (Q14671 828-1176 C1007K/R1008Q/Q1011L): as the sequence (Q14671 828-1176 C1007Q/Q1011R) above, with Q180K, R181Q, R184L counted along it
Chain of PUM1 PUF domain R4-WSS (Q14671 828-1176 N971W/H972S/Q975S): as the sequence (Q14671 828-1176 C1007Q/Q1011R) above, with N144W, H145S, Q148S, Q180C, R184Q counted along it
Chain of PUM1 PUF domain R4-WAW (Q14671 828-1176 N971W/H972A/Q975W): as the sequence (Q14671 828-1176 C1007Q/Q1011R) above, with N144W, H145A, Q148W, Q180C, R184Q counted along it
Chain of PUM1 PUF domain R1-RRQ (Q14671 828-1176 S863R): as the sequence (Q14671 828-1176 C1007Q/Q1011R) above, with S36R, Q180C, R184Q counted along it

## GGCUAGAACUAGUGGAUCCCCCGGCGCCCGGCGGCUCGAGCCCGGGUAAGUGUACAUAGUCUGCAUGCCGCCGGGCGCCAUGCCUGCAGGUCGACUCUAGAAAACAUG
[1]
  binding signal: 2 log2 enrichment (interaction score)
[2]
  binding signal: 2.47 log2 enrichment (interaction score)

## GGCUAGAACUAGUGGAUCCCCCGGCGCCCGGCGGCUCGAGCCCGGGUAAGUGUAAAUGGUCUGCAUGCCGCCGGGCGCCAUGCCUGCAGGUCGACUCUAGAAAACAUG
[3]
  binding signal: 1.96 log2 enrichment (interaction score)
[4]
  binding signal: 4.27 log2 enrichment (interaction score)

## GGCUAGAACUAGUGGAUCCCCCGGCGCCCGGCGGCUCGAGCCCGGGUAAGUUUAAAUAGUCUGCAUGCCGCCGGGCGCCAUGCCUGCAGGUCGACUCUAGAAAACAUG
[5]
  binding signal: 4.54 log2 enrichment (interaction score)

## GGCUAGAACUAGUGGAUCCCCCGGCGCCCGGCGGCUCGAGCCCGGGUAAGUGUAAAUAGUCUGCAUGCCGCCGGGCGCCAUGCCUGCAGGUCGACUCUAGAAAACAUG
[6]
  binding signal: 2.42 log2 enrichment (interaction score)
[1]
  binding signal: 2.27 log2 enrichment (interaction score)
[7]
  binding signal: 2.01 log2 enrichment (interaction score)
[8]
  binding signal: 2.77 log2 enrichment (interaction score)
[9]
  binding signal: 1.74 log2 enrichment (interaction score)
[2]
  binding signal: 5.21 log2 enrichment (interaction score)
[10]
  binding signal: 5.17 log2 enrichment (interaction score)
[11]
  binding signal: 5.15 log2 enrichment (interaction score)
[12]
  binding signal: 1.4 log2 enrichment (interaction score)

## GGCUAGAACUAGUGGAUCCCCCGGCGCCCGGCGGCUCGAGCCCGGGUAAGUGUAAGUAGUCUGCAUGCCGCCGGGCGCCAUGCCUGCAGGUCGACUCUAGAAAACAUG
[13]
  binding signal: 4.51 log2 enrichment (interaction score)

## GGCUAGAACUAGUGGAUCCCCCGGCGCCCGGCGGCUCGAGCCCGGGUAAGUGUCAAUAGUCUGCAUGCCGCCGGGCGCCAUGCCUGCAGGUCGACUCUAGAAAACAUG
[7]
  binding signal: 3.62 log2 enrichment (interaction score)
[14]
  binding signal: 2.83 log2 enrichment (interaction score)
[9]
  binding signal: 6.46 log2 enrichment (interaction score)
[12]
  binding signal: 5.23 log2 enrichment (interaction score)

## GGCUAGAACUAGUGGAUCCCCCGGCGCCCGGCGGCUCGAGCCCGGGUAAGUGUUAAUAGUCUGCAUGCCGCCGGGCGCCAUGCCUGCAGGUCGACUCUAGAAAACAUG
[7]
  binding signal: 4.69 log2 enrichment (interaction score)
[14]
  binding signal: 3.54 log2 enrichment (interaction score)
[9]
  binding signal: 4.36 log2 enrichment (interaction score)
[15]
  binding signal: 4.28 log2 enrichment (interaction score)
[12]
  binding signal: 3.92 log2 enrichment (interaction score)
